PMC7862700, “An all-to-all approach to the identification of sequence-specific readers for epigenetic DNA modifications on cytosine”

Assays:
Assay in all cases: DAPPL (digital affinity profiling via proximity ligation, sequencing); 10 mM Tris-HCl pH 7.5, 50 mM NaCl, 1 mM DTT, 4% glycerol, room temperature, 30 min; GST-TFs on glutathione beads, 16-mer random dsDNA library, 0.1% formaldehyde crosslink after washing; high values mean tight binding
FEV = target: T1, FEV (Homo sapiens, UniProt Q99581 1-238); conditions: protein: recombinant; tags: N-terminal GST; dsDNA, one strand shown
T1 sequence: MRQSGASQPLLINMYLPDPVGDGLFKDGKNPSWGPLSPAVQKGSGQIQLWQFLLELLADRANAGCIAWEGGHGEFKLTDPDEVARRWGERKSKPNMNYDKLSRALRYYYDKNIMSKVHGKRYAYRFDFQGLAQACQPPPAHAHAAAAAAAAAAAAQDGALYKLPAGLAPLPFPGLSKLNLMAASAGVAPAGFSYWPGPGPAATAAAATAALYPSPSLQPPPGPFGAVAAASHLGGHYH
Summary of the method: (§1)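 Binding signal is each hexamer's read frequency for a factor divided by its frequency in the tag-only sample. The factors were GST-fused human transcription factors from yeast, captured on glutathione beads, DNA-barcoded and pooled with that sample. Pools were incubated with 200 nmole of a random double-stranded 16-mer DNA library in Tris/NaCl/DTT/glycerol buffer at room temperature for 30 min, then washed, crosslinked with 0.1% formaldehyde, proximity-ligated with BsaI/T4 ligase (1 h, 37 °C), PCR-amplified and sequenced on an Illumina NextSeq500.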

ETV5 = ETV5 (Homo sapiens, UniProt P41161 1-510); conditions: protein: recombinant; tags: N-terminal GST; dsDNA, one strand shown
Chain of ETV5 (P41161 whole entry): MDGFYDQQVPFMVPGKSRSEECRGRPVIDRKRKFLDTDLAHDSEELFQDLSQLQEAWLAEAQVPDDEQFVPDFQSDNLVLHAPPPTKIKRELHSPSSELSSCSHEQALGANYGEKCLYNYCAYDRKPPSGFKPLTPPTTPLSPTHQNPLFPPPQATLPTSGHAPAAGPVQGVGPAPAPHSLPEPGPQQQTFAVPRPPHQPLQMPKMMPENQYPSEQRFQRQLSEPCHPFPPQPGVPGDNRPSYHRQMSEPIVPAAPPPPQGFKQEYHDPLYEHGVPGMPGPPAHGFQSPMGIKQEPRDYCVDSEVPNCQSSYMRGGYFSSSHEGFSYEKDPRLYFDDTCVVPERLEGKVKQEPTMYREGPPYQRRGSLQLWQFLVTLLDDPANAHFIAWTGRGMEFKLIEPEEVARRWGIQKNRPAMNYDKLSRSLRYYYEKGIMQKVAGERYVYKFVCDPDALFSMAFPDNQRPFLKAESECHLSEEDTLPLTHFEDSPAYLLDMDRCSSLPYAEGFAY
Summary of the method: as §1

HSF1 = HSF1 (Homo sapiens, UniProt Q00613 1-529); conditions: protein: recombinant; tags: N-terminal GST; chain copies: 3; dsDNA, one strand shown
Chain of HSF1 (Q00613 whole entry): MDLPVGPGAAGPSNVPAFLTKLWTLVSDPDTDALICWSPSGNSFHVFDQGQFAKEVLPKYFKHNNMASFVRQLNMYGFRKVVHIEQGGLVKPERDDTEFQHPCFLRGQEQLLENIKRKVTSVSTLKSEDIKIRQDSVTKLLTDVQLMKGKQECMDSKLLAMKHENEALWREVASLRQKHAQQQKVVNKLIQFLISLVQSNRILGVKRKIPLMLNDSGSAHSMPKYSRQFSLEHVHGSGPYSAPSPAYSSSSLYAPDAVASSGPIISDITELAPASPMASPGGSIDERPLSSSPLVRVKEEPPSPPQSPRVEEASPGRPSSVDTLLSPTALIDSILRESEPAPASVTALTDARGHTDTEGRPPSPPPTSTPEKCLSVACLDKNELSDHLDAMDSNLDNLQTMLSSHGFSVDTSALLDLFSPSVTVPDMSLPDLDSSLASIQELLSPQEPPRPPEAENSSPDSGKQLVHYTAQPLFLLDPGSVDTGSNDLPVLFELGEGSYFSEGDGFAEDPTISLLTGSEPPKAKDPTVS
Summary of the method: as §1

SPIC = target: T2, SPIC (Homo sapiens, UniProt Q8N5J4 1-248); conditions: protein: recombinant; tags: N-terminal GST; dsDNA, one strand shown
T2 sequence: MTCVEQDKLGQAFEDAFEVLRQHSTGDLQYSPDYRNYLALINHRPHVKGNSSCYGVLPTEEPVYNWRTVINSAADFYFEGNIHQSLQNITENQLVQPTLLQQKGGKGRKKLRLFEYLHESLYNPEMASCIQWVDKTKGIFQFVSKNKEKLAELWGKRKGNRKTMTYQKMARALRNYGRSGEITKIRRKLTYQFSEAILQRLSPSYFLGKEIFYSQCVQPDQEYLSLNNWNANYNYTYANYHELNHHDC
Summary of the method: as §1

ELF4 = ELF4 (Homo sapiens, UniProt Q99607 1-663); conditions: protein: recombinant; tags: N-terminal GST; dsDNA, one strand shown
Chain of ELF4 (Q99607 whole entry): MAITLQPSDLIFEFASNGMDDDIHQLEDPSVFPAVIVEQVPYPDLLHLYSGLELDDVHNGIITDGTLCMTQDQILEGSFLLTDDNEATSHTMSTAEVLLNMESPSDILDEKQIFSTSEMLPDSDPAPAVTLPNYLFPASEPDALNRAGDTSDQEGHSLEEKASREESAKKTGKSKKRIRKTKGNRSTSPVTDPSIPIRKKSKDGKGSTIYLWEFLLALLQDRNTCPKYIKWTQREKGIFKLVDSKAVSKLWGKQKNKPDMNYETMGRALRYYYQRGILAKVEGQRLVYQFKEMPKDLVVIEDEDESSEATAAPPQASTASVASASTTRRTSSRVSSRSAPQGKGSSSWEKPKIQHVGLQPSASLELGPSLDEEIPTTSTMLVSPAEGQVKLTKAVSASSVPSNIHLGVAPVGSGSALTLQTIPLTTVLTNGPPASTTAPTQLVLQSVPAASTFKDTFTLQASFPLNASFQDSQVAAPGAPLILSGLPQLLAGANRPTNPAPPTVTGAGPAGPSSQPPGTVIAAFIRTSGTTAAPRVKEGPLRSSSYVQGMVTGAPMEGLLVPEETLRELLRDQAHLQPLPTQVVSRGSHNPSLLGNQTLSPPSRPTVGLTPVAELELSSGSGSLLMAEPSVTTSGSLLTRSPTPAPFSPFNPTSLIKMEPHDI
Summary of the method: as §1

ELK4 = target: T3, ELK4 (Homo sapiens, UniProt P28324-2 1-405); conditions: protein: recombinant; tags: N-terminal GST; dsDNA, one strand shown
T3 sequence: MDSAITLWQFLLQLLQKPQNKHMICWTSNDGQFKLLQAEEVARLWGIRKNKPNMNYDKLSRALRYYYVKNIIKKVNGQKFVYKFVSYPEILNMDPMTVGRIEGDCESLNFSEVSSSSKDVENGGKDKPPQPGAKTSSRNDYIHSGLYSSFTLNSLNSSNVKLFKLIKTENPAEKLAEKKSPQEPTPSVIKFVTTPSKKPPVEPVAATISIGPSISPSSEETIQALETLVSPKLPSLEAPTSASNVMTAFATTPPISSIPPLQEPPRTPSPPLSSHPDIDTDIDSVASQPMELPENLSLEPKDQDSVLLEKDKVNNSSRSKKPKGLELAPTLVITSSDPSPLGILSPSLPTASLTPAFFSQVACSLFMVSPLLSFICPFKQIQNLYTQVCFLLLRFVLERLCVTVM
Summary of the method: as §1

ETV2 = target: T4, ETV2 (Homo sapiens, UniProt O00321 1-342); conditions: protein: recombinant; tags: N-terminal GST; dsDNA, one strand shown
T4 sequence: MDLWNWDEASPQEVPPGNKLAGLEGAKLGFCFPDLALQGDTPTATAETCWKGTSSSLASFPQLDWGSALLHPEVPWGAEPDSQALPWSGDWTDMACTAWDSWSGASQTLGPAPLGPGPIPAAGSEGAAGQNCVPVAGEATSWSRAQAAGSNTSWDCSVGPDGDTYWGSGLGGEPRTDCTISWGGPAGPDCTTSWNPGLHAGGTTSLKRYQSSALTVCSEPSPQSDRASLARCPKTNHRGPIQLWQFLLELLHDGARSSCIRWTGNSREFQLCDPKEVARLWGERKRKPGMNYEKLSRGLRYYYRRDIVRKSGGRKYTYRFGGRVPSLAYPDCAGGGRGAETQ
Summary of the method: as §1

ELF3 = target: T5, ELF3 (Homo sapiens, UniProt P78545 1-371); conditions: protein: recombinant; tags: N-terminal GST; dsDNA, one strand shown
T5 sequence: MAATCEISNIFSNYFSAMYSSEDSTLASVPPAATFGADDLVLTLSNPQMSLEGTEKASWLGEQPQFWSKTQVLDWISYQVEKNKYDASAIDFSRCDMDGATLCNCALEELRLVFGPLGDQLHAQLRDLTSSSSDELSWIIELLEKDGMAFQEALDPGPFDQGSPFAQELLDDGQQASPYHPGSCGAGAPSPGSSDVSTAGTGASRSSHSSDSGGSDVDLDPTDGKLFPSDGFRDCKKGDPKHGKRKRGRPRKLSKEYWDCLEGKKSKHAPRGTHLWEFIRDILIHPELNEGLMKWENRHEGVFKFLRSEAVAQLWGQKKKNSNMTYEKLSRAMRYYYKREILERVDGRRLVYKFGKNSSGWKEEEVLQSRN
Summary of the method: as §1

CRX = CRX (Homo sapiens, UniProt O43186 1-299); conditions: protein: recombinant; tags: N-terminal GST; dsDNA, one strand shown
Chain of CRX (O43186 whole entry): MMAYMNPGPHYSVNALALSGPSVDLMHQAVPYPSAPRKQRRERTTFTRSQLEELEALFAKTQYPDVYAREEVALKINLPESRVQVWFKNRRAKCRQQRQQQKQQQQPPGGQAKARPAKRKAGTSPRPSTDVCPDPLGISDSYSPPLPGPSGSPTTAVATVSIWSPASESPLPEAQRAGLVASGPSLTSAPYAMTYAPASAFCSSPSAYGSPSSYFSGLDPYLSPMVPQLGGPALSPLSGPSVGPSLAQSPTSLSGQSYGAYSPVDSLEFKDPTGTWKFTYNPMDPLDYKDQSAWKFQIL
Summary of the method: as §1

ETV1 = ETV1 (Homo sapiens, UniProt P50549 1-477); conditions: protein: recombinant; tags: N-terminal GST; dsDNA, one strand shown
Chain of ETV1 (P50549 whole entry): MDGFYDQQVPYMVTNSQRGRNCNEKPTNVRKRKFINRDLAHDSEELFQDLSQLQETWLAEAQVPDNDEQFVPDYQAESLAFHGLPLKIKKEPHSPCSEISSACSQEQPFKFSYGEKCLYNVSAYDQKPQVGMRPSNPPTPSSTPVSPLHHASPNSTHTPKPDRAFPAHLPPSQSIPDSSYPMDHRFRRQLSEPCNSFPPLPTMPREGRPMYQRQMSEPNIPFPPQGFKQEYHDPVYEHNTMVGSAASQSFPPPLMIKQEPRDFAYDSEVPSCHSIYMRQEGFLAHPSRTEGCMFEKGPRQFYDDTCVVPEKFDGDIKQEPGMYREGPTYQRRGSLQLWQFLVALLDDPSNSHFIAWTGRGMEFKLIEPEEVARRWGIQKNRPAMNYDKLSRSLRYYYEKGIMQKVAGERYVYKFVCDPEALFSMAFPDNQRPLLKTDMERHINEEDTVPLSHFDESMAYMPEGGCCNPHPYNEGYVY
Summary of the method: as §1

ERF = target: T6, ERF (Homo sapiens, UniProt P50548 1-548); conditions: protein: recombinant; tags: N-terminal GST; dsDNA, one strand shown
T6 sequence: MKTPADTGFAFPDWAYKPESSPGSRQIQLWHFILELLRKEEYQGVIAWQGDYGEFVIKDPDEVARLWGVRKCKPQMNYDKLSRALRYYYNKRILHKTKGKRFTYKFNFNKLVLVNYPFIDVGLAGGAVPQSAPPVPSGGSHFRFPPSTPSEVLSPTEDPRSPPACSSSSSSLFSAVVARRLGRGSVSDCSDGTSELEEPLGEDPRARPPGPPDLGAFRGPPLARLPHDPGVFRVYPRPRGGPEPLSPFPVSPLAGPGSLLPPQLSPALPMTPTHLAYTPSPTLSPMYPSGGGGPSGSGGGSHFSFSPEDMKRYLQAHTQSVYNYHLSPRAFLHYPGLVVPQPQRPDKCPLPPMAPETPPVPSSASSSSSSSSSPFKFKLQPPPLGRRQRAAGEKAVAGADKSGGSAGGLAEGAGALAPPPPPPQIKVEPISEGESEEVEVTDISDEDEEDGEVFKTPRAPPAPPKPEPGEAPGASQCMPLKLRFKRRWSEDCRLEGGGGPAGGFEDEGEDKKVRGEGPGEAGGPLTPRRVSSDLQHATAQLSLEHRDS
Summary of the method: as §1

ETV3L = target: T7, ETV3L (Homo sapiens, UniProt Q6ZN32 1-361); conditions: protein: recombinant; tags: N-terminal GST; dsDNA, one strand shown
T7 sequence: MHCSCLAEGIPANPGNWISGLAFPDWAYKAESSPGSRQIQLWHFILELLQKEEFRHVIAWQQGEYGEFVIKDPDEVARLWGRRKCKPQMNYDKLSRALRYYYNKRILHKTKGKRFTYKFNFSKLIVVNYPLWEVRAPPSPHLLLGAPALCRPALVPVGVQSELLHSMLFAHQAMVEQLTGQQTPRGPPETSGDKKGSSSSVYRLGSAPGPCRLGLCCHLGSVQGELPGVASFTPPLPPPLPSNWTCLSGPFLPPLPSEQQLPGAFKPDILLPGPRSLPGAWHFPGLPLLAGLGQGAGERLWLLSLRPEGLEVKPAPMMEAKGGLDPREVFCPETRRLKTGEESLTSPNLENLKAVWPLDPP
Summary of the method: as §1

ETS2 = target: T8, ETS2 (Homo sapiens, UniProt P15036 1-469); conditions: protein: recombinant; tags: N-terminal GST; dsDNA, one strand shown
T8 sequence: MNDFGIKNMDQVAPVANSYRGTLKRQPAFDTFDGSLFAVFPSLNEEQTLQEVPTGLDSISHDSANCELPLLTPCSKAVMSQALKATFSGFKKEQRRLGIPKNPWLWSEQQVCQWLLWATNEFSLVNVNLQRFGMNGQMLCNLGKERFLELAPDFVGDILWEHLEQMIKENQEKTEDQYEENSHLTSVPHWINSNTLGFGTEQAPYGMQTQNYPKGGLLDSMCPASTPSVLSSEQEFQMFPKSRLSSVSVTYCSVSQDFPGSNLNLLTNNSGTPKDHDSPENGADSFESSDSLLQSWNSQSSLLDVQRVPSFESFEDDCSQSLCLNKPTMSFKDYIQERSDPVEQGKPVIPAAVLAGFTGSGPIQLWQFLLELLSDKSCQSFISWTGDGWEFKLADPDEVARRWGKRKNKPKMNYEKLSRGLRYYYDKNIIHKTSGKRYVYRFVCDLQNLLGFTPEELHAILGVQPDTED
Summary of the method: as §1

SPDEF = target: T9, SPDEF (Homo sapiens, UniProt O95238 1-335); conditions: protein: recombinant; tags: N-terminal GST; dsDNA, one strand shown
T9 sequence: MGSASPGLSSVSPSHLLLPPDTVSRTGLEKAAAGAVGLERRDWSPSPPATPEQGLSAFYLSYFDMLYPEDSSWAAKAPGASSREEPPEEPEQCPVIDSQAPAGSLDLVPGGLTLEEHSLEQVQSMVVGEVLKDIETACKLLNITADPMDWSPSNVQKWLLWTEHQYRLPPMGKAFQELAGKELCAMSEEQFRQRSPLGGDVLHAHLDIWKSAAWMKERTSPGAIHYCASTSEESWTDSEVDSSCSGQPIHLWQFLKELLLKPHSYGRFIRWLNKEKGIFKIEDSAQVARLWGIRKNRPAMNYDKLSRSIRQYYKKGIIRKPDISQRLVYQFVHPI
Summary of the method: as §1

ETV7 = target: T10, ETV7 (Homo sapiens, UniProt Q9Y603 1-341); conditions: protein: recombinant; tags: N-terminal GST; dsDNA, one strand shown
T10 sequence: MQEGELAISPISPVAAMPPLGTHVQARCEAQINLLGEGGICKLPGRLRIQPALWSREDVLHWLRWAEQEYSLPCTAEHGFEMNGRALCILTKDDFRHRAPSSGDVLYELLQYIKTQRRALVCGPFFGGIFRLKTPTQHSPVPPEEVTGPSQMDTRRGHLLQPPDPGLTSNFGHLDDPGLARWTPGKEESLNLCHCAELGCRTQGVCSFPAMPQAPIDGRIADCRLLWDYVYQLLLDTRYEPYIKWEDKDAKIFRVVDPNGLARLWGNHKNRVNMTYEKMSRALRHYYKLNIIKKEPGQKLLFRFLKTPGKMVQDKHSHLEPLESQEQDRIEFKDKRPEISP
Summary of the method: as §1

ELF5 = target: T11, ELF5 (Homo sapiens, UniProt Q9UKW6-2 1-255); conditions: protein: recombinant; tags: N-terminal GST; dsDNA, one strand shown
T11 sequence: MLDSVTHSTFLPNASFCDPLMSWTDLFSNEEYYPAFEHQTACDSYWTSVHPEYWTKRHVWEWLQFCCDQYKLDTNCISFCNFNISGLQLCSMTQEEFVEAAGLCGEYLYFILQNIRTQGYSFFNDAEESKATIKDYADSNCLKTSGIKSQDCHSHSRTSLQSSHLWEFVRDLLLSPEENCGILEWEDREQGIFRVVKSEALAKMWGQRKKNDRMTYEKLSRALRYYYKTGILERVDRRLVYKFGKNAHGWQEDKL
Summary of the method: as §1

ETV3 = target: T12, ETV3 (Homo sapiens, UniProt P41162-2 1-143); conditions: protein: recombinant; tags: N-terminal GST; dsDNA, one strand shown
T12 sequence: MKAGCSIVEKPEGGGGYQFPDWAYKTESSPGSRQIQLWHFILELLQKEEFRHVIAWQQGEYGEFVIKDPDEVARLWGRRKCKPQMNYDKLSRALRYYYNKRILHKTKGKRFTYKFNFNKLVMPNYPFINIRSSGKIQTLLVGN
Summary of the method: as §1

ETV6 = ETV6 (Homo sapiens, UniProt P41212 1-452); conditions: protein: recombinant; tags: N-terminal GST; dsDNA, one strand shown
Chain of ETV6 (P41212 whole entry): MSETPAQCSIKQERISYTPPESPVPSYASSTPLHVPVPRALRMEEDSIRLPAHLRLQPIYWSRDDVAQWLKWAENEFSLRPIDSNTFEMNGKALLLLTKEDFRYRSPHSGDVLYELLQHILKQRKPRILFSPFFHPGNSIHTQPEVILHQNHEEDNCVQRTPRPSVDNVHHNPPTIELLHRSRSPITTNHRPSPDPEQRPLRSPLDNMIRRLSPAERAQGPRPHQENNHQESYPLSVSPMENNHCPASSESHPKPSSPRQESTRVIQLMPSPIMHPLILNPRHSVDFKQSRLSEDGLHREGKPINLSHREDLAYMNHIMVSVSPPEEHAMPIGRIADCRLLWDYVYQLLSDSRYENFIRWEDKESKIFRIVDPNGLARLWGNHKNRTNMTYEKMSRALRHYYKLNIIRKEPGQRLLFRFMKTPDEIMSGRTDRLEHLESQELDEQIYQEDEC
Summary of the method: as §1

Question: What does the source list for TCACAC?
Answer: binding signal (FEV): 1.35 fold enrichment (6-mer frequency, TF over GST control); binding signal (ETV5): 1.31 fold enrichment (6-mer frequency, TF over GST control); binding signal (HSF1): 1.06 fold enrichment (6-mer frequency, TF over GST control); binding signal (SPIC): 1.24 fold enrichment (6-mer frequency, TF over GST control); binding signal (ELF4): 1.36 fold enrichment (6-mer frequency, TF over GST control); binding signal (ELK4): 1.31 fold enrichment (6-mer frequency, TF over GST control); binding signal (ETV2): 1.29 fold enrichment (6-mer frequency, TF over GST control); binding signal (ELF3): 1.19 fold enrichment (6-mer frequency, TF over GST control); binding signal (CRX): 1.07 fold enrichment (6-mer frequency, TF over GST control); binding signal (ETV1): 1.33 fold enrichment (6-mer frequency, TF over GST control); binding signal (ERF): 1.26 fold enrichment (6-mer frequency, TF over GST control); binding signal (ETV3L): 1.32 fold enrichment (6-mer frequency, TF over GST control); binding signal (ETS2): 1.33 fold enrichment (6-mer frequency, TF over GST control); binding signal (SPDEF): 1.16 fold enrichment (6-mer frequency, TF over GST control); binding signal (ETV7): 1.27 fold enrichment (6-mer frequency, TF over GST control); binding signal (ELF5): 1.26 fold enrichment (6-mer frequency, TF over GST control); binding signal (ETV3): 1.27 fold enrichment (6-mer frequency, TF over GST control); binding signal (ETV6): 1.33 fold enrichment (6-mer frequency, TF over GST control)
